Binding signal data for one sequence are collected here from publication PMC7862700, “An all-to-all approach to the identification of sequence-specific readers for epigenetic DNA modifications on cytosine”.

Holding throughout (assay): DAPPL (digital affinity profiling via proximity ligation, sequencing); 10 mM Tris-HCl pH 7.5, 50 mM NaCl, 1 mM DTT, 4% glycerol, room temperature, 30 min; GST-TFs on glutathione beads, 16-mer random dsDNA library, 0.1% formaldehyde crosslink after washing; high values mean tight binding
Assay [1] has as its target T1, FEV (Homo sapiens, UniProt Q99581 1-238).
T1 sequence: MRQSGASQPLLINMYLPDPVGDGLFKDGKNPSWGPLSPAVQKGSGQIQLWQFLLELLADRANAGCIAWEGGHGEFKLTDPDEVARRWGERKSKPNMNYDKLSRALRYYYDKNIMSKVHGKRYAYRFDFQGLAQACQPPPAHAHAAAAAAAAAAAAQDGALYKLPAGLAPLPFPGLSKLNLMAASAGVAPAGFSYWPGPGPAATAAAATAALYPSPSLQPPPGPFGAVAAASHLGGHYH
Particulars: protein: recombinant; tags: N-terminal GST; dsDNA, one strand shown. An outline of the steps:
(§1)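 Binding signal is each hexamer's read frequency for a factor divided by its frequency in the tag-only sample. The factors were GST-fused human transcription factors from yeast, captured on glutathione beads, DNA-barcoded and pooled with that sample. Pools were incubated with 200 nmole of a random double-stranded 16-mer DNA library in Tris/NaCl/DTT/glycerol buffer at room temperature for 30 min, then washed, crosslinked with 0.1% formaldehyde, proximity-ligated with BsaI/T4 ligase (1 h, 37 °C), PCR-amplified and sequenced on an Illumina NextSeq500.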

Assay [2] concerns the target ETV5 (Homo sapiens, UniProt P41161 1-510). Particulars: protein: recombinant; tags: N-terminal GST; dsDNA, one strand shown. The method in brief: as §1
Assay [3] concerns the target HSF1 (Homo sapiens, UniProt Q00613 1-529). Conditions: protein: recombinant; tags: N-terminal GST; chain copies: 3; dsDNA, one strand shown. An outline of the steps: as §1
Assay [4] deals with T2, SPIC (Homo sapiens, UniProt Q8N5J4 1-248).
T2 sequence: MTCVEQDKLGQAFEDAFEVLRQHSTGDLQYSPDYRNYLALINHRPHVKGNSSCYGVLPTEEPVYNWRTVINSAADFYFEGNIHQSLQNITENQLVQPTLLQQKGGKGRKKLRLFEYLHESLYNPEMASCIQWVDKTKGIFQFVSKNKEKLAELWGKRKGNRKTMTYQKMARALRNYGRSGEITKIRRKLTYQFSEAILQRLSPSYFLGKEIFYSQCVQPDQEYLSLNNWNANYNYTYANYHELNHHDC
Particulars: protein: recombinant; tags: N-terminal GST; dsDNA, one strand shown. The method in brief:
as §1

Assay [5] deals with ELF4 (Homo sapiens, UniProt Q99607 1-663). Particulars: protein: recombinant; tags: N-terminal GST; dsDNA, one strand shown. The method in brief: as §1
The target of assay [6] is T3, ELK4 (Homo sapiens, UniProt P28324-2 1-405).
T3 sequence: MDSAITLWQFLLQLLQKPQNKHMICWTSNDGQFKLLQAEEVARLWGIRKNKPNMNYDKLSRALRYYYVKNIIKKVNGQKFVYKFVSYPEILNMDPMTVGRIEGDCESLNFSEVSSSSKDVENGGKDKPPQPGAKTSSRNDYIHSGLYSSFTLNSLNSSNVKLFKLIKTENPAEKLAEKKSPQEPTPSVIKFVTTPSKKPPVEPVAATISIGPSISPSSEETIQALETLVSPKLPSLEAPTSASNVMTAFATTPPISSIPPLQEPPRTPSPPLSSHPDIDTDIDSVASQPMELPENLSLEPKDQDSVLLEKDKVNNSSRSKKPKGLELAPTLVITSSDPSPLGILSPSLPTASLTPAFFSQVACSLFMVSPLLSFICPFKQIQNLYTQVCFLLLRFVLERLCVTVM
Conditions: protein: recombinant; tags: N-terminal GST; dsDNA, one strand shown. The method in brief:
as §1

In assay [7] the target is T4, ETV2 (Homo sapiens, UniProt O00321 1-342).
T4 sequence: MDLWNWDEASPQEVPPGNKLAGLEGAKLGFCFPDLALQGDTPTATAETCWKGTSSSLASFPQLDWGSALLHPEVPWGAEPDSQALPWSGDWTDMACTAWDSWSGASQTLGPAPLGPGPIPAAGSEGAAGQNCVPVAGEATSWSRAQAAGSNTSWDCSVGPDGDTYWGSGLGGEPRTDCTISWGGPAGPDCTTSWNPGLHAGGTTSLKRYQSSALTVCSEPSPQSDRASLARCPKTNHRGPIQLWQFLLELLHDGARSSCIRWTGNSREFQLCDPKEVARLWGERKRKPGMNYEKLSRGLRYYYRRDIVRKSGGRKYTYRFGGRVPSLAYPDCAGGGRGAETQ
Conditions: protein: recombinant; tags: N-terminal GST; dsDNA, one strand shown. The method in brief: as §1

Assay [8] concerns the target T5, ELF3 (Homo sapiens, UniProt P78545 1-371).
T5 sequence: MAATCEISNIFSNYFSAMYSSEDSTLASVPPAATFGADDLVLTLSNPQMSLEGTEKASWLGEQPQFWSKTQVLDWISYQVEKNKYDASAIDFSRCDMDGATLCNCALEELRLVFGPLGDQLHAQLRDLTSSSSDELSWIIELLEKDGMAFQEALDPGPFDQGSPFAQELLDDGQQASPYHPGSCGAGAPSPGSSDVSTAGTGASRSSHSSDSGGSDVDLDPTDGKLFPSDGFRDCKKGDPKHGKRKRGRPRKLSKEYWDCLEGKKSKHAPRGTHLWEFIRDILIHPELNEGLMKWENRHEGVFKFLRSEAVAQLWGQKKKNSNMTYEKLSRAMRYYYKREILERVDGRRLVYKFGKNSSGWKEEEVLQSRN
Particulars: protein: recombinant; tags: N-terminal GST; dsDNA, one strand shown. An outline of the steps: as §1

In assay [9] the target is CRX (Homo sapiens, UniProt O43186 1-299). Conditions: protein: recombinant; tags: N-terminal GST; dsDNA, one strand shown. The method in brief:
as §1

In assay [10] the target is ETV1 (Homo sapiens, UniProt P50549 1-477). Particulars: protein: recombinant; tags: N-terminal GST; dsDNA, one strand shown. An outline of the steps: as §1
For assay [11], the target named is T6, ERF (Homo sapiens, UniProt P50548 1-548).
T6 sequence: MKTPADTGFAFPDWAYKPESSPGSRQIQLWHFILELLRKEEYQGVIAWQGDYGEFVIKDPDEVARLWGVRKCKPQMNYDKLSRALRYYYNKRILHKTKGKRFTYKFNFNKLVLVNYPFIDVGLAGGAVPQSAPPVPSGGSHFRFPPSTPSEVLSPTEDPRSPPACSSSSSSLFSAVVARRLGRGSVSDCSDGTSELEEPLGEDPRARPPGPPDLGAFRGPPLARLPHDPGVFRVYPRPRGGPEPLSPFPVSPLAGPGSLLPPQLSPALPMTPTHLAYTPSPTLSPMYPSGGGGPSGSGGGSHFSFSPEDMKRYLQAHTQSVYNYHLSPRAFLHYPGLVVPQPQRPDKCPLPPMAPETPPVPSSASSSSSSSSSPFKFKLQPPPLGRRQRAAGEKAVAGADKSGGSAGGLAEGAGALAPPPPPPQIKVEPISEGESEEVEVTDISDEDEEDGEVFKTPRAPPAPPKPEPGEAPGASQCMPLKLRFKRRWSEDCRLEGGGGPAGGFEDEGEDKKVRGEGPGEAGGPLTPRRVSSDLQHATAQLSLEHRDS
Conditions: protein: recombinant; tags: N-terminal GST; dsDNA, one strand shown. An outline of the steps:
as §1

Assay [12] deals with T7, ETV3L (Homo sapiens, UniProt Q6ZN32 1-361).
T7 sequence: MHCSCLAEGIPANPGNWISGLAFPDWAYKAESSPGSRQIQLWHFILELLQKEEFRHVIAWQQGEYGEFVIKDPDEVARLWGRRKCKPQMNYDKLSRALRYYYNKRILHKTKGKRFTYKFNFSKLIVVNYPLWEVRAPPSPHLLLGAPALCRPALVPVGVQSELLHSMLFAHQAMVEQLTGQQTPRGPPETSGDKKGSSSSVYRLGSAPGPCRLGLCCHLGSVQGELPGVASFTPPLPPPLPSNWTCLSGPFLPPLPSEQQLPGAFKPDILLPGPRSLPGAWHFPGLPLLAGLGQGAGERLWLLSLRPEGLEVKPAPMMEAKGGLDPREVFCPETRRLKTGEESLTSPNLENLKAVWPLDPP
Conditions: protein: recombinant; tags: N-terminal GST; dsDNA, one strand shown. The method in brief:
as §1

The target of assay [13] is T8, ETS2 (Homo sapiens, UniProt P15036 1-469).
T8 sequence: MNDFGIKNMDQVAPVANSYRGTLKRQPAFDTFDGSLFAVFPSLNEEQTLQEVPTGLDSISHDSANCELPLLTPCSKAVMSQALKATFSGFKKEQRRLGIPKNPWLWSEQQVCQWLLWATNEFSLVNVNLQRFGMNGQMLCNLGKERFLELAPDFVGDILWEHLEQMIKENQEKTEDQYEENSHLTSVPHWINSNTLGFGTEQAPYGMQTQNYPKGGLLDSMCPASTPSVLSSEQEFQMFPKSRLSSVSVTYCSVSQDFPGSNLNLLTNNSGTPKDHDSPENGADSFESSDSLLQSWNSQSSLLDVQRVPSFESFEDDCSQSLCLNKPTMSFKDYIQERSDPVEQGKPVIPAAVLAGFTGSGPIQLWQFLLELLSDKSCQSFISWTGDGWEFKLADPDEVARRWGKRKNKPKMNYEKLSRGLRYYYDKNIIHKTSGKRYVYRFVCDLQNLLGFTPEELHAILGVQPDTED
Conditions: protein: recombinant; tags: N-terminal GST; dsDNA, one strand shown. An outline of the steps: as §1

For assay [14], the target named is T9, SPDEF (Homo sapiens, UniProt O95238 1-335).
T9 sequence: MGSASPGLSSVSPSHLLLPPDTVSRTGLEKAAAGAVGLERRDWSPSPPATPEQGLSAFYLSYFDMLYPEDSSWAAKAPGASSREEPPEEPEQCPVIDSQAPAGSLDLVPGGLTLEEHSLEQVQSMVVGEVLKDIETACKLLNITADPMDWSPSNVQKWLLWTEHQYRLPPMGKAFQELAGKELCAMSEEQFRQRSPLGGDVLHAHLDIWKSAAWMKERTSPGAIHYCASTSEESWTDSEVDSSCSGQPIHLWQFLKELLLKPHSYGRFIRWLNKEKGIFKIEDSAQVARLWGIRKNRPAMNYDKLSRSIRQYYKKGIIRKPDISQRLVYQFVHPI
Particulars: protein: recombinant; tags: N-terminal GST; dsDNA, one strand shown. An outline of the steps:
as §1

In assay [15] the target is T10, ETV7 (Homo sapiens, UniProt Q9Y603 1-341).
T10 sequence: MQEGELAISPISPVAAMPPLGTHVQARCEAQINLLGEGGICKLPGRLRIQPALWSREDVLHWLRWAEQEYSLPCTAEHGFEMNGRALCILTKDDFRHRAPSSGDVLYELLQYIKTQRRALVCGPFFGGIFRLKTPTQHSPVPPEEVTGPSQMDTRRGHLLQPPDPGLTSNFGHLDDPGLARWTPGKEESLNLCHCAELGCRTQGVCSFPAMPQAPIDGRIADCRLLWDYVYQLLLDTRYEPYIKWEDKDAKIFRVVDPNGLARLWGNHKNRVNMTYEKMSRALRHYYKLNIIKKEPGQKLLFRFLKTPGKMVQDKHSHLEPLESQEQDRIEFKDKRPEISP
Particulars: protein: recombinant; tags: N-terminal GST; dsDNA, one strand shown. An outline of the steps:
as §1

Assay [16] deals with T11, ELF5 (Homo sapiens, UniProt Q9UKW6-2 1-255).
T11 sequence: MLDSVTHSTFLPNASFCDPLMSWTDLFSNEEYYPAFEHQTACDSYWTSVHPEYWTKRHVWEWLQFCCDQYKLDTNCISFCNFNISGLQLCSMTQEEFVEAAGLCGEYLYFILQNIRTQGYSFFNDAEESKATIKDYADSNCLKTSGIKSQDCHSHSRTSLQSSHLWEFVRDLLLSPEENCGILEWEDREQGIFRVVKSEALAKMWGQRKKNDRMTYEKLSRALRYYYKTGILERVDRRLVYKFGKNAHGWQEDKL
Particulars: protein: recombinant; tags: N-terminal GST; dsDNA, one strand shown. An outline of the steps:
as §1

The target of assay [17] is T12, ETV3 (Homo sapiens, UniProt P41162-2 1-143).
T12 sequence: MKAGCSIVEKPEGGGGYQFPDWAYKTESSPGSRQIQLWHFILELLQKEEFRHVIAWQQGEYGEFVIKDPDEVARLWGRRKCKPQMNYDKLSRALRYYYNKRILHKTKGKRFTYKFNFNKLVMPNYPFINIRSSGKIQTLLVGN
Conditions: protein: recombinant; tags: N-terminal GST; dsDNA, one strand shown. The method in brief: as §1

Assay [18] addresses ETV6 (Homo sapiens, UniProt P41212 1-452). Conditions: protein: recombinant; tags: N-terminal GST; dsDNA, one strand shown. The method in brief:
as §1

ETV6, sequence (P41212 whole entry): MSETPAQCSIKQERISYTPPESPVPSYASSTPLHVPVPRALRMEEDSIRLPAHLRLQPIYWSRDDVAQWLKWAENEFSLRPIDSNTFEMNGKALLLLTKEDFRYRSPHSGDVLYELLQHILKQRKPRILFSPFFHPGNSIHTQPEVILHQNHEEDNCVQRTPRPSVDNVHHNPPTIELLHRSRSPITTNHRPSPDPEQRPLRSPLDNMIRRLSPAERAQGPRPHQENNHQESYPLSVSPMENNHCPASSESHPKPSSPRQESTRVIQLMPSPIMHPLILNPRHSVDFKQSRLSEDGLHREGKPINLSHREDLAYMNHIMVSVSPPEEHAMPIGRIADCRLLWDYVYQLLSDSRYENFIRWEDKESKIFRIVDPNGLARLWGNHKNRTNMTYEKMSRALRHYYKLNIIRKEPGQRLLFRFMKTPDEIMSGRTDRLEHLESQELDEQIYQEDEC
ETV1, sequence (P50549 whole entry): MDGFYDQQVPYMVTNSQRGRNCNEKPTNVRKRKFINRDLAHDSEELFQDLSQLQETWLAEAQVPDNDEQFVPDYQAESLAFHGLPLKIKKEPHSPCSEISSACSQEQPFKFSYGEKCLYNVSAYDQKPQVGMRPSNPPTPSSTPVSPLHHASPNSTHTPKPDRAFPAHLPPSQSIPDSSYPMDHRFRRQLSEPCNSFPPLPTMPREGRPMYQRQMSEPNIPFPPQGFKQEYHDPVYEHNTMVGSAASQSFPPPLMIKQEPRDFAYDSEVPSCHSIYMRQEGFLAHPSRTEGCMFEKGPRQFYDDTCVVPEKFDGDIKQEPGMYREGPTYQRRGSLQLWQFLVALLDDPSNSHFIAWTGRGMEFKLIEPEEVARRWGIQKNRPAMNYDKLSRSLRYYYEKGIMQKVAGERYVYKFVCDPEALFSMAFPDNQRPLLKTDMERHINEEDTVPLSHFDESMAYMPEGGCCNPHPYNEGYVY
ETV5, sequence (P41161 whole entry): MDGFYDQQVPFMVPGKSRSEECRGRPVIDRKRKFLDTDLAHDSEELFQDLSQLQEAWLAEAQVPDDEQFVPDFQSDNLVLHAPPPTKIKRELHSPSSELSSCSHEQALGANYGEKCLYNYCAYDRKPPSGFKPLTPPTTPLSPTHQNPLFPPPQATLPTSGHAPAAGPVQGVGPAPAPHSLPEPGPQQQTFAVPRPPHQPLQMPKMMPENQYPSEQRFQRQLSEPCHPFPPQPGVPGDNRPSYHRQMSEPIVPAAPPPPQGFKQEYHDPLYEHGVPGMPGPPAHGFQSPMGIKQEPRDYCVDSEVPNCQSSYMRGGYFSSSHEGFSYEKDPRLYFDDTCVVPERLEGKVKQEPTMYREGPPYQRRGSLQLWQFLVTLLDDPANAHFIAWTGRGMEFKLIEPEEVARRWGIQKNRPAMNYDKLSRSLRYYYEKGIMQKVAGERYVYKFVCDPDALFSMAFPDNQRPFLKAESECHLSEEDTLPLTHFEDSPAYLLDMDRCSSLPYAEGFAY
CRX, sequence (O43186 whole entry): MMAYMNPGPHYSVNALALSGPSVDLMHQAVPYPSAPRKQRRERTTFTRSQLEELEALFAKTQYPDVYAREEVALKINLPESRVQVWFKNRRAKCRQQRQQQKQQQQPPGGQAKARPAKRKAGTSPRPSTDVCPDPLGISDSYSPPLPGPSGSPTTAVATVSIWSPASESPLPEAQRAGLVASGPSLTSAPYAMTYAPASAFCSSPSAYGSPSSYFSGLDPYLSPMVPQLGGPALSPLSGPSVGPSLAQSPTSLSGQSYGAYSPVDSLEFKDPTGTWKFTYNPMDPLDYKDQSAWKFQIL
HSF1, sequence (Q00613 whole entry): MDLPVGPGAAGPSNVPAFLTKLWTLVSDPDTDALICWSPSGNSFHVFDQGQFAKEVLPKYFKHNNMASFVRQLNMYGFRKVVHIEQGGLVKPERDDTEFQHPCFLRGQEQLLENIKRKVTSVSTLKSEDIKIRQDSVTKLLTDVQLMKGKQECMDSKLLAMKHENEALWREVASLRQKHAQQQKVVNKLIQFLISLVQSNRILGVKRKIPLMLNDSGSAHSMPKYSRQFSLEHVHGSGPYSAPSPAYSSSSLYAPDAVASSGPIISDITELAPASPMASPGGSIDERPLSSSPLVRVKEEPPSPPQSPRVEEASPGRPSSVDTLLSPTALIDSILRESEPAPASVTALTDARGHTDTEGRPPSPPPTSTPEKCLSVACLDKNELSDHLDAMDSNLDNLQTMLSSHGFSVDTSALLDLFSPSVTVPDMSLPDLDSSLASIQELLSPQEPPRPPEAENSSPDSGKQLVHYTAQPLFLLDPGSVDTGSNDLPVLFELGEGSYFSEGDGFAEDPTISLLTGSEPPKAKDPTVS
ELF4, sequence (Q99607 whole entry): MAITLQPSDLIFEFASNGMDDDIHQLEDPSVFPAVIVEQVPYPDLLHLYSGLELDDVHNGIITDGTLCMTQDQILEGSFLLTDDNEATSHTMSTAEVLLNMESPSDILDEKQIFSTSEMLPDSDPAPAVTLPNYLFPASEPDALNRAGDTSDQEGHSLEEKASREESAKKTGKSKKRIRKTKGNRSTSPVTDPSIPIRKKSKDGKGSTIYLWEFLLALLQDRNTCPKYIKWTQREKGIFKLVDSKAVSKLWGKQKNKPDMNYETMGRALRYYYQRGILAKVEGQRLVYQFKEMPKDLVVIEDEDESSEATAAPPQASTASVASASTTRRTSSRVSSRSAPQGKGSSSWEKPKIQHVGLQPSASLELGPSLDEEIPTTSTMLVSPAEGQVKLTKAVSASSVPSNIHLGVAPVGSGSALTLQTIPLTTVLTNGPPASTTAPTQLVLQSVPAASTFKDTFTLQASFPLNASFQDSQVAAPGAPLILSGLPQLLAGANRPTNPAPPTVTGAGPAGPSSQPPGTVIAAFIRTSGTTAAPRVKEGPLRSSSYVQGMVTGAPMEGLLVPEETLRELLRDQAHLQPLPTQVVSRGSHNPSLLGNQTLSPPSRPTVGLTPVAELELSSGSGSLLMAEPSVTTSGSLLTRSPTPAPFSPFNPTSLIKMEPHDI

In the case of CACTTT, the binding signal in assay [1] is 1.18 fold enrichment (6-mer frequency, TF over GST control); in [2] it was 1.38 fold enrichment (6-mer frequency, TF over GST control); in assay [3], 1.17 fold enrichment (6-mer frequency, TF over GST control); in assay [4] it was 1.29 fold enrichment (6-mer frequency, TF over GST control); in assay [5], 1.3 fold enrichment (6-mer frequency, TF over GST control); in assay [6], 1.34 fold enrichment (6-mer frequency, TF over GST control). Also, the binding signal was 1.35 fold enrichment (6-mer frequency, TF over GST control) in assay [7]; 1.28 fold enrichment (6-mer frequency, TF over GST control) in assay [8]; 1.14 fold enrichment (6-mer frequency, TF over GST control) in [9]; 1.3 fold enrichment (6-mer frequency, TF over GST control) in assay [10]; 1.3 fold enrichment (6-mer frequency, TF over GST control) in assay [11]; 1.24 fold enrichment (6-mer frequency, TF over GST control) in assay [12]. In addition, the binding signal in assay [13] is 1.32 fold enrichment (6-mer frequency, TF over GST control); in assay [14], 1.16 fold enrichment (6-mer frequency, TF over GST control); in [15] it was 1.26 fold enrichment (6-mer frequency, TF over GST control); in assay [16] it was 1.23 fold enrichment (6-mer frequency, TF over GST control); in assay [17], 1.32 fold enrichment (6-mer frequency, TF over GST control); in [18], 1.26 fold enrichment (6-mer frequency, TF over GST control).
